Experimental data reported in PubChem BioAssay AID743148 (Broad Institute, 2013).
Values without a mark were called inactive.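 Rule for the calls: active = fitted half-maximal signal loss reached at or below twice the highest valid dose tested; inconclusive = flat curve with 30 to 70% loss, or a poor fit; inactive = the rest, including signal gain.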

Test: viability loss in HepG2 liver cells – cell-based, CellTiter-Glo luminescence, dry powder, set 4, cytotoxicity control, dose response (AID 743148)
Details: CellTiter-Glo ATP luminescence, 72 h; series mostly up to 26 µM; cytotoxicity, % activity (negative = signal loss; -100 = mitoxantrone control): at the top concentration

Compound	cytotoxicity, % activity (negative = signal loss; -100 = mitoxantrone control)
COc1cc2c(cc1OC)-c1cc(=Nc3c(C)cc(C)cc3C)n(C)c(=O)n1CC2	91%
C[C@@H]1CC(=O)NN=C1c1ccc(F)c(F)c1	-4.1%
C[C@@H]1CC(=O)NN=C1c1ccc(N2CCOCC2)c(F)c1	8.85%
CCN(CC)c1ccc(C2=NNC(=O)CC2C)cc1[N+](=O)[O-] (stereo not drawn)	-1.46%
CC(=O)Nc1ccc(C2=NNC(=O)C[C@H]2C)cc1[N+](=O)[O-]	34.2%
C[C@@H]1CC(=O)NN=C1c1ccc(C2CCCCC2)cc1	3.58%
Cn1c(NC(=O)c2ccccc2)nc2ccccc21	-20.2%
C[C@@H]1CC(=O)NN=C1c1ccc(Cl)cc1	-21.9%
CCN1N=C(c2ccc(N(CC)CC)cc2)[C@H](C)CC1=O	-8.54%
C[C@@H]1CC(=O)NN=C1c1ccc(-c2cncnc2)cc1	-5.41%
C[C@H]1CC(=O)NN=C1c1ccc(N2CCOCC2)c(F)c1	-6.98%
C[C@@H]1CC(=O)NN=C1c1ccc(N2CCOCC2)cc1	-26.2%
O=C1CN2Cc3c(ccc(Cl)c3Cl)N=C2N1	7.7%
